The list is not random: actives were taken first. Their share in the collection is about 2.4%.
GLS inhibitor = inhibitors of human glutaminase (GLS); GLS enzymatic activity, qHTS titration; Potency, µM (highest dose often 45.5 µM), inactives show at the top dose activity change, negative = inhibition, actives largely listed as inhibitors; hit rate 0.21% among 410,000; also: potency is read from the fitted curve at half-maximal effect; % is scaled to controls: 0 for no effect and ±100 for the full control effect
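Read-out is an Amplex red fluorescence increase coupled through glutamate oxidase and HRP, measured before and after 30 min room-temperature incubation. hKGA is in 45 mM KH2PO4 (pH 8.2) with 0.02% Tween-20; glutamine added as 1mM solution.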
Pol eta inh-1 = inhibitors of human DNA polymerase eta; Q9Y253; recombinant Pol eta, fluorescent DNA replication assay; Potency, µM (titrated, usually from 114 µM), for the others: at the highest dose activity change, negative = inhibition, most hits filed as inhibitors; hit rate 1.2% among 390,000; AID 588591; also: potency is read from the fitted curve at half-maximal effect; % is scaled to controls: 0 for no effect and ±100 for the full control effect
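Fluorescent replication assay: 50 nM final substrate added after a 15 min room-temperature compound preincubation with 10 nM enzyme. Signal taken at 0 min and again at 10 min.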
APEX1 inh = inhibitors of human APE1 endonuclease; recombinant APE1, TAMRA/BHQ-2 abasic DNA cleavage fluorescence; AID 2517; P27695; hit rate 0.35% among 350,000; Potency, µM (doses to about 65.8 µM), without a hit: at the top dose activity change, negative = inhibition, most hits filed as inhibitors;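 also: potency is read from the fitted curve at half-maximal effect; plate controls were vehicle for no effect and reference inhibitor for full effect; nearly all actives have a fitted effect of over 55% in size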
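APE1 at 0.75 nM preincubated 15 min at room temperature with compound. Reaction then started with 50 nM double-stranded THF-abasic substrate labelled with TAMRA/BHQ-2, and 525/598 nm fluorescence read kinetically. Activity taken as third-minus-first read difference, normalized to DMSO and NSC13755 controls.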
Pol beta inh = DNA polymerase beta (human) inhibition | hit rate 1.3% among 340,000 | Pol beta primer extension/strand displacement, fluorescence kinetic | Potency, µM (highest dose often 114 µM), for inactives: top-dose activity change, negative = inhibition, hits mostly inhibitors; also: potency is read from the fitted curve at half-maximal effect; % is scaled to controls: 0 for no effect and ±100 for the full control effect
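Homogeneous kinetic assay of primer extension and strand displacement by 10 nM Pol beta, preincubated 15 min at room temperature with compound before 50 nM substrate (final) was added. Read at 0 and 10 min; four-parameter Hill fit.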
POLI inh = inhibitors of human DNA polymerase iota. Q9UNA4. Pol iota fluorescent replication assay, 10 min. Potency, µM (doses to about 115 µM), for the others: at the top dose activity, negative = inhibition, most hits filed as inhibitors. hit rate 1% among 390,000. AID 588590; also: potency is read from the fitted curve at half-maximal effect
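Fluorescent replication assay read twice, at 0 min and 10 min after adding 50 nM (final) substrate. Enzyme (10 nM) and compounds were first incubated 15 min at room temperature; enzyme-free buffer wells were negative controls.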
Pol kappa inh-1 = inhibitors of human DNA polymerase kappa | AID 588579 | hit rate 0.53% among 400,000 | purified Pol kappa, fluorescent DNA synthesis assay, 10 min | Potency, µM (doses to about 107 µM), without a hit: top-dose activity, negative = inhibition, usual class: inhibitors; also: potency is read from the fitted curve at half-maximal effect; % is scaled to controls: 0 for no effect and ±100 for the full control effect
Target sequence (Q9UBT6 whole entry, looked up): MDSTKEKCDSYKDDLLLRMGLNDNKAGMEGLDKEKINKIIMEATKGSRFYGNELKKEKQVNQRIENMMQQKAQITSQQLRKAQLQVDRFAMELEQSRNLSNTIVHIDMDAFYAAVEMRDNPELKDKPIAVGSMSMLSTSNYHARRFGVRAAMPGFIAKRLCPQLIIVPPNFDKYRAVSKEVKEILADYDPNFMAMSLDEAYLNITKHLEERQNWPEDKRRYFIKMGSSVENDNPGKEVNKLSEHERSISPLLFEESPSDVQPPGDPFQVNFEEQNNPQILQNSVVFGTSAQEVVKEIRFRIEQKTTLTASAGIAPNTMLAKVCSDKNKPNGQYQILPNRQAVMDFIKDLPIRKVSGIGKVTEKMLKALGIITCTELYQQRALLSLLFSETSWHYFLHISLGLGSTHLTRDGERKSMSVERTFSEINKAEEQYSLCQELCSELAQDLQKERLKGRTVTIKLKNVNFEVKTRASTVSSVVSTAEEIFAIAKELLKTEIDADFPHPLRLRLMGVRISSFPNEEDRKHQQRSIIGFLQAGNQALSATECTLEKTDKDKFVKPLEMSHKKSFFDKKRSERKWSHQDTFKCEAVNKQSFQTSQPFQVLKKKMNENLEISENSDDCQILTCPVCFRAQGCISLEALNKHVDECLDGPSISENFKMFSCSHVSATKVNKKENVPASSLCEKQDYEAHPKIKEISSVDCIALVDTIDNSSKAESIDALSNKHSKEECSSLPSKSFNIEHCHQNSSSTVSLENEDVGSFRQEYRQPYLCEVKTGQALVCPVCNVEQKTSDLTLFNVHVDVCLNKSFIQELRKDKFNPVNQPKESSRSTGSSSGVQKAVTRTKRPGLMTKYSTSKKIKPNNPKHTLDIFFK
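Kinetic fluorescence screen: compound preincubated 15 min RT with 10 nM enzyme; 50 nM substrate (final) initiates; reads at 0/10 min.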
GALK confirm = galactokinase (human) inhibition, confirmation; AID 2015; shares compounds with Pol eta inh-1; hit rate 70% among 150; Potency, µM (titrated, usually from 115 µM), for the others: top-dose activity, negative = inhibition, actives largely listed as inhibitors; purified GALK, Kinase-Glo ATP depletion luminescence
GALK redox cs = generates H2O2 by redox cycling, flagging GALK artifacts; shares compounds with Pol eta inh-1; Phenol red-HRP H2O2 redox cycling, absorbance 600 nm; Potency, µM (series often up to 115 µM), inactives show top-dose activity change, negative = H2O2 signal, usual class: inhibitors; hit rate 40% among 150; AID 2035
HEK293 viability = counter-screen for GALK inhibitors: HEK293 cell cytotoxicity. Potency, µM (highest dose often 46.1 µM), inactives show at the highest dose activity change, negative = cytotoxicity, hits mostly inhibitors. shares compounds with Pol eta inh-1. hit rate 10% among 170. HEK-293 viability, ATP luminescence (CellTiter-Glo), 24/48 h; also: potency is read from the fitted curve at half-maximal effect; % is scaled to controls: 0 for no effect and ±100 for the full control effect
Pol kappa inh-2 = confirmation of human DNA polymerase kappa inhibitors | hit rate 76% among 920 | AID 720501 | Potency, µM, hits mostly inhibitors | purified Pol-kappa, fluorescent strand-displacement substrate | shares compounds with Pol eta inh-1; also: potency is read from the fitted curve at half-maximal effect
Pol eta inh-2 = confirmation of human DNA polymerase eta inhibitors | shares compounds with Pol eta inh-1 | Pol eta primer extension, TAMRA/BHQ fluorescence, 10 min | Potency, µM, actives largely listed as inhibitors | hit rate 64% among 2,600 | AID 720502; also: potency is read from the fitted curve at half-maximal effect
The depositor's hits bear a star; u = inconclusive; x = not tested or not shown; [ ] = another dose, or the depositor's remark. Calls follow the shape of the dose curve; as a rule, active = well fitted curve in the direction sought with a large enough effect; inconclusive = small, poorly fitted or top-dose-only effect, or another doubt; inactive = no such curve, though single readings can be large; an effect the other way counts as inactive or inconclusive.

SMILES | GLS inhibitor | Pol eta inh-1 | APEX1 inh | Pol beta inh | POLI inh | Pol kappa inh-1 | Pol eta inh-2 | others
C/C(=N/NC(=O)c1cc2ccccc2cc1O)C1C(=O)c2ccccc2C1=O | u | 14µM* | u | u | 32µM* | u | u
CC(C)Nc1nc(C#N)nc(NC(C)C)n1 | 4% | -22% | 1% | 53% | 21% | -2% | x
Cc1ccc(S(=O)(=O)NC(=O)c2ccc(-c3ccc(C)c4ccccc34)o2)cc1 | 2% | 32µM* | u | u | u | u | u
Cc1ccc(S(=O)(=O)N[C@H](C(=O)OCC(=O)NC(=O)NCc2ccco2)C(C)C)cc1 | -16% | -12% | -35% | x | u | -29% | x
COc1cc(/C=N/NC(=O)c2cccc(S(=O)(=O)N3CCCC3)c2)ccc1O | u | -9% | 15% | x | -6% | -3% | x
CCCCn1c(N)c(N(CC(C)C)C(=O)c2cc3c(s2)CCC3)c(=O)[nH]c1=O | -2% | -7% | -15% | x | u | 2% | x
O=C(O)Cc1sc(N/N=C\c2ccccc2)nc1-c1ccccc1 | -19% | 40µM* | 10% | -24% | u | -44% | 48* | Pol kappa inh-2=27*
CSC(=NCc1ccco1)NC#N | -4% | -3% | 0% | -11% | 21% | 4% | x
CC(=O)Nc1cccc(Cl)c1C(=O)O | 1% | -2% | -2% | 20% | 6% | -9% | x
CCOc1ccc(NC(=O)CSc2nnc(-c3cc(C)[nH]n3)n2N)cc1 | -9% | -19% | u | 2% | 39% | -12% | x
O=C(Nc1sc2c(c1C(=O)O)CCC2)c1ccccc1 | u | 13µM* | u | 20µM* | u | u | 76*
CCOC(=O)C1(C)C(C(=O)OC)=C(c2ccc(OC)cc2)c2ccccc2N1C(=O)OC (stereo unspecified) | -5% | -11% | -19% | x | -6% | 1% | x
COc1ccc(OC)c(/C=N/Nc2nncn2/N=C/c2cc(OC)ccc2OC)c1 | 11% | u | -7% | u | u | -5% | 30*
COC(=O)c1ccc(NS(=O)(=O)c2ccc3[nH]c(=O)oc3c2)cc1 | 12% | 25µM* | 14%[12.4 µM] | 35µM* | 45µM* | u | u
Cc1cc(S(=O)(=O)Nc2nc(CN3CCOCC3)nc3sc4c(c23)CCC4)cc(C)c1C | u | 18µM* | -12% | x | 25µM* | u | u | Pol kappa inh-2=u
COc1ccc(N(C(=O)c2ccco2)S(=O)(=O)c2ccc(F)cc2)cc1 | 13% | -2% | -2% | -21% | u | -6% | x
O=C(CSc1nc2ccsc2c(=O)n1Cc1ccc(C(=O)O)cc1)NCc1ccco1 | 31% | 45µM* | u | -6% | u | -21% | u
Cc1noc(NS(=O)(=O)c2ccc(NC(=O)CSc3nnc4c(n3)[nH]c3ccccc34)cc2)c1C | -16% | 25µM* | -1% | u | u | u | 24*
O=C(CCCn1c(=S)[nH]c2cc3c(cc2c1=O)OCO3)NC1CC1 | -19% | -12% | -1% | 10% | 26% | -5% | x
CC(c1ccccc1)N1C(=O)c2ccc(C(=O)Nc3ccc(Br)cc3C(=O)O)cc2C1=O (stereo unspecified) | 5% | 50µM* | 11% | 14% | -13% | -8% | 76*
Cn1c(=O)c2sccc2n2c(CCC(=O)NCc3ccc(Cl)cc3)nnc12 | -3% | -8% | x | 17% | 5% | -11% | x
O=C1c2cccc3cccc(c23)C(=O)N1c1ccc2ncccc2c1 | 8% | u | 6% | 32µM* | u | u | x | Pol kappa inh-2=u
O=C(O)CCN1CC2([N+](=O)[O-])C=CC(=O)C([N+](=O)[O-])(C1)C2CC(=O)c1ccccc1 (stereo unspecified) | 0% | 18µM* | 5% | 28µM* | u | u | 30* | Pol kappa inh-2=17*
CCOc1cccc(/C=N/NC(=S)Nc2ccccc2[N+](=O)[O-])c1O | 11% | -5% | -5% | 1% | -27% | -11% | x
Oc1ccc(/C=C/c2ccc3cccc(O)c3n2)cc1Br | -1% | -15% | 26% | -11% | 8% | -6%[60.1 µM] | x
SMILES | GLS inhibitor | Pol eta inh-1 | APEX1 inh | Pol beta inh | POLI inh | Pol kappa inh-1 | Pol eta inh-2 | others
CCC(C)C(=O)C(=O)N1CCC(n2nccc2NC(=O)CCOc2ccccc2)CC1 (stereo unspecified) | -6% | -4% | x | x | x | x | x
Cc1ccc(NC(=O)CCNS(=O)(=O)c2ccc3c(c2)oc(=O)n3C)cc1 | -3% | 50µM* | -3% | -3% | 20µM* | 89µM* | u
Cc1ccccc1Cn1nnc(-c2ccc(F)cc2)n1 | -1% | -20% | 8% | -32% | 12% | -23% | x
CSC1=NC2(CCN(C(=O)NC3CCCCC3)CC2)N=C1c1ccc(C(C)(C)C)cc1 | -4% | -2% | x | 5% | 13% | -10% | x
O=C(CSc1nc(=O)n2cc(Cl)ccc2n1)Nc1cccc2ccccc12 | 1% | u | 32% | x | u | -44% | x
O=C(CCS(=O)(=O)c1ccc(Br)cc1)Nc1ccc(Cl)c(C(F)(F)F)c1 | -28% | u | x | 4% | 23% | -25% | u | Pol kappa inh-2=19*
C=CCc1ccccc1OCCSc1nc(-c2ccc(C(C)(C)C)cc2)nc2cc(=O)[nH]n12 | -1% | u | x | 40µM* | u | -32% | 76*

Compound activity: PubChem, National Center for Advancing Translational Sciences (NCATS)
